# PubChem BioAssay AID651658 (Broad Institute, 2012)
# The campaign covered roughly 340,000 compounds. About 5,100 (1.5%) were called active. This excerpt belongs to a sample that is enriched for actives. Unmarked numbers belong to inactive results.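 The calls were made as follows: active = mean Tm shift, scaled 0 neutral to 100 positive control, at about 1.3% or above, every replicate too (limit read from the data); inconclusive = no clear call, values can overlap the other calls; inactive = the rest.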
# Biological target: Fibroblast growth factor 22 (Homo sapiens) (UniProt Q9HCT0)
# Sequence (Q9HCT0 whole entry, looked up): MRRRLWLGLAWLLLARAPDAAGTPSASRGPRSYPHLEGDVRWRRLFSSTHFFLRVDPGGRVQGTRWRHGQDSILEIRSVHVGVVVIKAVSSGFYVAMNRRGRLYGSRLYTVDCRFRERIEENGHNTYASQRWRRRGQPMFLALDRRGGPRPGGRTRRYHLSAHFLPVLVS
# Experiment: FGF22 ligand-induced thermal stabilization – biophysical, thermal shift, single point, FGF22 synaptogenesis inhibitor project, primary screen (AID 651658)
# Conditions: recombinant FGF22 thermal shift, SYPRO orange fluorescence, at 9.99 µM, stronger effect = higher value
row,Structure (SMILES),"activity (Tm shift, normalised)"
1,COC(=O)[C@H]1[C@H](CO)[C@H]2Cn3c(ccc(-c4cccc(F)c4)c3=O)[C@@H]1N2Cc1ccccc1,-0.258%
2,COC(=O)[C@H]1[C@H](CO)[C@H]2Cn3c(ccc(-c4ccccc4F)c3=O)[C@@H]1N2C(=O)C1CCC1,0.081%
3,COC(=O)[C@@H]1[C@@H](CO)[C@@H]2Cn3c(ccc(C4=CCCCC4)c3=O)[C@H]1N2CC1CC1,0.126%
4,Cc1ccc(-c2cc(C(=O)N3CCC4(CC3)OCCO4)no2)cc1,43.1% (active)
5,CC(CC(C#N)(c1ccccc1)c1ccccc1)N1CCCCC1 (stereo not given),43.4% (active)
6,C/C=C/c1ccc(C2[C@@H]3CN(S(C)(=O)=O)C[C@H]2N3)cc1 (stereo not given in full),"0.016% [percent of sucrose octasulfate shift, DMSO zero]"
7,C[C@]12CCCCC1=CC(=O)C1C2CC[C@@]2(C)C1C[C@@H](F)[C@@H]2O (stereo not given in full),43.1% (active)
8,O=C(c1ccccc1)C(O)(CN1CCCCC1)c1ccccc1 (stereo not given),-0.158%
9,C/C=C/c1ccc(C2[C@@H]3CN(Cc4cncnc4)C[C@H]2N3)cc1 (stereo not given in full),"-0.323% [percent of sucrose octasulfate shift, DMSO zero]"
10,COc1cccc(-c2ccc3n(c2=O)C[C@@H]2[C@@H](CO)[C@H](C(=O)O)[C@H]3N2C(=O)c2cnccn2)c1,-0.051%
11,Cc1cccc(-n2c(C)nc3cc(C(=O)N4CCC5(CC4)OCCO5)ccc32)c1,0.173%
12,C[C@]12CCC3C(CC[C@H]4[C@H](O)[C@H](O)CC[C@]34C)C1CCC2=O (stereo not given in full),42.7%
13,CC=C(C)C(=O)OC1CCN2CC=C(COC(=O)C(O)(C(C)OC)C(C)(C)O)C12 (stereo not given),43.1% (active)
14,O=C(Cc1ccccc1)N1CCCCN2[C@H](CO)[C@H](c3ccc(C#Cc4ccccc4)cc3)[C@H]2C1,-0.682%
15,COC(=O)[C@@H]1[C@@H](CO)[C@@H]2Cn3c(ccc(-c4ccc(F)cc4)c3=O)[C@H]1N2C(C)=O,-0.001%
16,O=C(O)[C@H]1[C@H](CO)[C@H]2Cn3c(ccc(-c4ccccc4)c3=O)[C@@H]1N2S(=O)(=O)c1ccccc1F,0.019%
17,c1ccc(C(CN2CCCCC2)c2ccccc2)cc1,-0.37%
18,CCN(CC)C(=O)[C@@H]1C=C2c3cccc4[nH]c(Br)c(c34)C[C@H]2N(C)C1,0.114%
19,O=C(c1ccccc1[N+](=O)[O-])N1CCC2(CC1)OCCO2,-0.032%
20,COc1cccc(-c2ccc3n(c2=O)C[C@H]2[C@H](CO)[C@@H](C(=O)O)[C@@H]3N2C(=O)c2cnccn2)c1,-0.009%
